Reference: PubChem BioAssay AID463173 (ICCB-Longwood Screening Facility, Harvard Medical School, 2010)
The whole screen tested about 52,000 compounds, of which about 4,300 (8.3%) were called active. The full list was thinned out, with actives kept by preference. Values without a mark were called inactive. No stated cut-off is given here; in the data, active means survival mostly below about 52% (no sharp cut-off); inactive means mostly above about 56%.

Tested on: DeltatarO mutant
Assay: growth inhibition of S. aureus wild type versus tarO mutant, primary screen, teichoic acid synthesis inhibitors, RN4220, OD600 (AID 463173)
Details: OD600, 18 h, hits give low values, screened at 18.75 µg/mL (by protocol)

SMILES | survival
CCc1ccc(-c2nc(CN3CCCC(C(=O)NCc4ccc(C)cc4)C3)c(C)o2)cc1 (stereo not drawn) | 73%
COC(=O)c1ccccc1NC(=O)Cn1ncc2c(C)n(Cc3ccc(F)cc3)c(C)c2c1=O | 52%
CCCCCOc1ccc(Cn2c(=O)oc3ccccc32)cc1 | 124%
COc1ccc(CCCc2nnc(SCC(=O)Nc3ccc(F)cc3)o2)cc1C | 89%
CC(C)c1c(O)nc(SCCN2CCOCC2)[nH]c1=O | 92%
O=C(CCC(=O)N1CC2CCCN2c2ccccc21)NCc1cccc(Cl)c1 (stereo not drawn) | 37% (active)
Nc1ccc2nc(CN3CCOCC3)[nH]c2c1 | 88%
Cc1ccc(C)c(CN2C(=O)C(O)(c3c(C)[nH]c4ccccc34)c3ccccc32)c1 (stereo not drawn) | 51%
CC(C)NC(=O)c1cc2c(Cl)nc3ccccc3c2s1 | 56%
Cc1ccc(OCCn2cc(C(=O)c3ccco3)c3ccccc32)cc1C | 27% (active)
COc1ccc(CCNC(=O)NCc2noc3ccccc23)c(OC)c1 | 62%
Cc1ccc(NC(=O)CSc2nc3c(c(=O)[nH]2)CN(Cc2ccccc2)CC3)cc1Cl | 70%
COC(=O)CSc1nc2sc3c(c2c(=O)n1Cc1ccccc1)CCC(C(C)(C)C)C3 (stereo not drawn) | 66%
O=c1c2cnn(-c3ccc(F)cc3)c2ncn1Cc1ccc(F)cc1 | 106%
Cc1ccc(C(=O)N2CCC(C(N)=O)CC2)cc1NC(=O)c1nsc2ccccc12 | 87%
CC(C)CNC(=O)c1cccc(Cl)c1 | 82%
Cc1cccc(CSc2nc3cc(C(=O)NC4CCCC4)ccc3c(=O)n2Cc2ccccc2)c1 | 69%
O=C(COc1ccccc1F)Nc1ccc(Cl)c(-c2nc3ccccc3[nH]2)c1 | 33% (active)
CCOc1ccc2[nH]c(=O)c(CN(Cc3ccccc3OC)C(=O)N3CCCC3)cc2c1 | 96%
Cc1cc(N2CCN(C)CC2)nc2ccc(NC(=O)Nc3ccccc3Br)cc12 | 84%
O=C(Nc1cccc(C(F)(F)F)c1)C1CCN(S(=O)(=O)c2cccs2)CC1 | 39% (active)
COc1cn(CC(=O)Nc2c(C)cc(C)cc2C)c(CN2CCCCC2)cc1=O | 98%
CC(=O)c1cccc(Nc2nc(-c3cccc(C)c3)nc3ccccc23)c1 | 4% (active)
CSc1cccc(NS(=O)(=O)c2cn(C)c(C)n2)c1 | 75%
COc1ccc(S(=O)(=O)N2CCC(c3ccncc3)CC2)cc1Cl | 124%

SMILES | survival
Cc1ccc(OCC(=O)Nc2cccc(C(=O)OCc3cc(=O)n4c(C)csc4n3)c2)cc1 | 89%
Cc1ccc(-c2cc(-c3ccccc3)nc(N3CCCC3)n2)cc1 | 115%
Cc1ccc(NC(=O)c2oc3ccccc3c2NC(=O)c2cc3ccccc3o2)cc1 | 94%
CN1CCN(c2nc3c(S(=O)(=O)c4ccccc4)nnn3c3ccsc23)CC1 | 86%
COc1ccc(-c2cc(-c3ccc(C)cc3)nc3c2COc2ccccc2-3)cc1 | 72%
COc1ccc(NC(=O)c2c(NC(=O)C(F)(F)F)sc3c2CCCCC3)cc1 | 2% (active)
COc1ccc(NC(=O)CCNS(=O)(=O)c2cccc3nsnc23)cc1OC | 65%
CCC1CN(S(=O)(=O)c2cc(-c3cc(C)no3)ccc2OC)c2cc(C)ccc2O1 (stereo not drawn) | 109%
Cc1ccc(CNC(=O)c2ccc(CS(=O)(=O)Cc3ccc(F)cc3)o2)cc1 | 77%
O=C1C2C3C=CC(C3)C2C(=O)N1CCCCN1C(=O)C2C3C=CC(C3)C2C1=O (stereo not drawn) | 93%
Cc1c(Cl)cccc1-n1ncc(C(=O)N2CCOCC2)c1C1CCN(C(=O)OC(C)(C)C)CC1 | 103%
COc1c(Cl)cc(C(=O)Nc2cc(-c3nc4ccccc4[nH]3)ccc2C)cc1Cl | 49%
CCOc1ccccc1NC(c1nnc(-c2ccccc2)o1)c1ccc(F)cc1Cl (stereo not drawn) | 1% (active)
Cc1ccccc1-c1nc(SCC(=O)NCc2ccco2)c2c(=O)n(C)c(=O)n(C)c2n1 | 71%
COc1cc(C2c3c(-c4cc(C)ccc4O)n[nH]c3C(=O)N2Cc2ccco2)cc(OC)c1OC (stereo not drawn) | 66%
Oc1ccc2ccccc2c1/C=N/c1nccs1 | 81%
CC(C)c1cccc(C(C)C)c1NS(=O)(=O)c1cccs1 | 41% (active)
CCC1CN(S(=O)(=O)c2cc(-c3cc(C)no3)ccc2OC)c2cc(Cl)ccc2O1 (stereo not drawn) | 62%
COc1cc(C2c3c(oc4ccccc4c3=O)C(=O)N2c2nnc(C(C)C)s2)cc(OC)c1OC (stereo not drawn) | 63%
CCc1nn(CCCC(=O)NCc2ccccc2OC)c(=O)c2cc3occc3n12 | 84%
CCN(CC)c1ccc2c(c1)OC(N)=C(C#N)C2c1cccc(F)c1 (stereo not drawn) | 2% (active)
Cc1ccccc1-c1noc(CSc2nc(-c3ccc(F)cc3)cc(=O)[nH]2)n1 | 37% (active)
Cc1c(C(=O)N(C)C)sc2c1c(=O)n(-c1ccc(Cl)c(Cl)c1)c(=O)n2CC(=O)Nc1cccc(C(F)(F)F)c1 | 46% (active)
CCS(=O)(=O)N1CCc2cc(C(=O)NCCc3ccc(OC)c(OC)c3)ccc21 | 69%
Cc1ccc(C(=O)NC2(C(F)(F)F)C(=O)Nc3c2c(=O)[nH]c(=O)n3CCc2ccccc2)cc1 (stereo not drawn) | 74%

SMILES | survival
COc1ccc(NC(=O)c2ccco2)cc1NC(=O)c1cccc(C)c1OC | 37% (active)
O=C(NCC(c1cccnc1)N1CCc2ccccc21)c1ccc(Cl)cc1 (stereo not drawn) | 52%
CC(Sc1oc(-c2cccs2)nc1S(=O)(=O)c1ccccc1)c1ccccc1 (stereo not drawn) | 44% (active)
Cc1cccc(N(CC(=O)NCCSc2ccc(Cl)cc2)S(=O)(=O)c2ccccc2)c1C | 49%
CCN1CCN(c2cc3c(cc2F)c(=O)c(S(=O)(=O)c2cc(C)cc(C)c2)cn3CC)CC1 | -1% (active)
Cc1ccc(OCC(=O)Nc2ccc(-c3nc4ccc(C)cc4o3)cc2)cc1 | 66%
C=CCNCc1cc2cc(OCC)ccc2[nH]c1=O | 97%
O=C(Nc1ccc(F)cc1)c1oc2ccccc2c1NC(=O)C12CC3CC(CC(C3)C1)C2 | 96%
Cc1ccc(NC(=O)C2CCCN(S(=O)(=O)c3ccc(F)cc3)C2)cc1 (stereo not drawn) | 65%
Cc1ccc(-c2cn3c(n2)sc2cc(C(=O)NCCCc4ccccc4)ccc23)cc1 | 72%
COc1ccc(-c2cn3nc(N4CCC(C(=O)Nc5cccc(OC)c5)CC4)sc3n2)cc1 | 94%
CCc1ccc(NC(=O)N2CCN(C(=O)c3nsc4ccccc34)CC2)cc1 | 87%
Clc1ccc(CN2CCc3nc(Nc4ccc5c(c4)OCCO5)ncc3C2)cc1 | 94%
C[n+]1ccn(CC(=O)c2ccccc2)c1 | 78%
Cc1cccc(C(=O)NCc2nc3ccccc3n2Cc2ccccc2Cl)c1 | 106%
COc1ccc(-c2csc3nc(-c4ccc(F)cc4)oc(=O)c23)cc1 | 61%
Cc1ccccc1C(=O)Nc1nnc(S(=O)(=O)N(C)c2ccc(Cl)cc2)s1 | 30% (active)
COc1cc(CN(C(=O)c2ccc(C)cc2)c2ccccn2)cc(OC)c1OC | 78%
O=c1cc(CSc2nnc(COc3ccccc3)o2)c2ccccc2[nH]1 | 107%
COC(=O)c1c(-c2ccc(Cl)cc2)noc1N1CCN(c2ccc(C(C)=O)cc2)CC1 | 81%
O=C(NCc1ccc2c(c1)CCN2C(=O)c1ccc(F)cc1)c1ccco1 | 115%
COc1cccc(-n2c(-c3ccc(C)cc3)cc3c2CC(C)(C)CC3=O)c1 | 18% (active)
Cc1ccc2nc(N(Cc3cccnc3)C(=O)c3ccc4c(c3)OCCO4)sc2c1 | 70%
COc1ccc(Cl)cc1NC(=O)c1noc2c1CCc1ccccc1-2 | 71%
COc1cc(OC)cc(C(=O)N2CCN(C(=O)COc3ccc(C)cc3)CC2)c1 | 57%

SMILES | survival
COc1ccc(OCC(O)Cn2c(C(C)C)nc3ccccc32)cc1 (stereo not drawn) | 88%
O=C(NCC(c1ccco1)S(=O)(=O)c1cccs1)c1ccc(F)c(F)c1 (stereo not drawn) | 75%
O=C(CN1CCSc2ccccc21)N1CCN(c2ccc(F)cc2)CC1 | 88%
CCOC(=O)c1cc2c(=O)n3ccccc3nc2n(CC(C)C)c1=NC(=O)COc1ccc(Cl)cc1 | 136%
CCOC(=O)Cc1ccc(NC(=O)N(Cc2ccc(OC)cc2)C2CCN(C(C)=O)CC2)cc1 | 88%
O=c1oc2ccccc2c(N2CCN(c3ccc(F)cc3)CC2)c1CN1CCCC1 | 100%
Cc1ccc2c(=O)cc(C(=O)Nc3nc4ccc(Cl)cc4s3)oc2c1 | 25% (active)
CC(C)(C)OC(=O)N1CCC(c2c(C(=O)NCc3ccc(F)cc3)cnn2-c2ccc(F)cc2)CC1 | -5% (active)
Cc1ccc(S(=O)(=O)N2CCc3cc(C(=O)NCCc4ccccc4)ccc32)cc1 | 104%
CC(C)Nc1c(-c2ccccc2)nc2ccccn12 | 105%
COc1cc(OC)c(NC(c2nnc(-c3ccccc3)o2)c2ccc(F)cc2Cl)cc1Cl (stereo not drawn) | 61%
COc1ccc(-c2cc(C(=O)Nc3c(C)n(C)n(-c4ccccc4)c3=O)no2)cc1OC | 59%
Cc1ccc(NC(=O)C(=O)NCc2ccco2)cc1 | 58%
Cc1cc(C)c(NC(=O)C(C)n2nc(C)c3sc4ccccc4c3c2=O)c(C)c1 (stereo not drawn) | 60%
O=C(Cn1ccn(-c2ccc(F)c(F)c2)c(=O)c1=O)Nc1ccccc1F | 65%
Cc1cccn2c(=O)cc(CSc3nnc(NC(=O)COc4ccc(F)cc4)s3)nc12 | -2% (active)
O=C(CSc1nc(-c2ccccc2)cc(=O)[nH]1)Nc1ccccc1F | 89%
CCn1ccc2c(OCC(=O)Nc3ccc(OC)cc3OC)cccc2c1=O | 20% (active)
Cc1nc2cc(C(=O)NCCC3=CCCCC3)ccc2n1-c1ccc(Br)cc1 | 60%
COc1ccc2c(C)c(CCC(=O)NCCc3ccccc3OC)c(=O)oc2c1 | 77%
O=C(NCCCc1ccccc1)C1CCN(C(=O)N2CCOc3ccc(Cl)cc32)CC1 | 46% (active)
COC(=O)c1sccc1S(=O)(=O)N(CC(=O)Nc1cc(C)ccc1C)c1ccc(C)c(C)c1 | 88%
Cc1ccc(NC(=O)NC(C)c2c(-n3cccc3)sc(C)c2C)cc1F (stereo not drawn) | 64%
